Assay results taken from paper PMC5540273 (PLoS ONE, 2017).

test system: T1, TAK1; conditions: concentration: 1 μM, replicates: in singlicate; n = 1
T1 construct: gene MAP3K7
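Also: KINOMEscan kinase panel screen.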

SMILES | %Inh
Cc1ccccc1-c1cc(-c2c[nH]nc2-c2ccccn2)ccn1 [GW680061] | 0%
Cl.Cl.Cl.N#Cc1ccc(CCNc2nccc(-c3cccc(CN4CCNCC4)c3)n2)cc1 [GSK2137462] | 4%
COc1cc2ncnc(Nc3cccc(Br)c3)c2cc1OC.Cl [GI230329] | 0%
CCc1ccc(-c2ccc3c(c2)-c2n[nH]cc2S(=O)(=O)N3C)cc1 | 0%
CNc1nc(-c2ccc3c(N)n[nH]c3c2)cc(N2C[C@@H](C(=O)NC3CCCCC3)OC[C@H]2C)n1 [GSK2375584] | 0%
NS(=O)(=O)c1cccc(N/C=C2\C(=O)Nc3ccc(S(=O)(=O)Cc4c(Cl)cccc4Cl)cc32)c1 [GSK398099] | 0%
COc1ccc(CSc2nnc(-c3ccc4ncsc4c3)o2)cc1C(F)(F)F | 0%
O=C(Nc1n[nH]c2nc(-c3ccco3)c(Br)cc12)C1CCN(Cc2ccccc2)C1.O=C(O)[C@H](O)[C@@H](O)C(=O)O (stereo not drawn) [SB-742034] | 22%
CS(=O)(=O)CCNCc1nc(-c2ccc3ncnc(Nc4ccc5c(cnn5Cc5ccccc5)c4)c3c2)cs1.Cl.Cl [GW569716] | 0%
Cc1ccc(NC(=O)Nc2ccc(Cl)cc2)cc1-c1ccc(C(=O)Nc2ccncc2)cc1 [GSK1398472] | 0%
CC[C@@H]1CO[C@H](C(=O)Nc2ccccc2)CN1c1cc(-c2ccc3c(N)n[nH]c3c2)nc(NC)n1 [GSK2376236] | 6%
COC(=O)c1cccc(NC(=O)NC2CCN(c3ccnc(Nc4ccc(F)cc4)n3)C2)c1 (stereo not drawn) [GSK1379725] | 0%
O=c1cc(N2CCOCC2)nc2n(Cc3cccc(Cl)c3Cl)c3ccccc3n12 [GSK2299009] | 0%
COc1ccc(Nc2nccc(N3CCC(NC(=O)C(C)c4ccc(Cl)cc4)CC3)n2)cc1 (stereo not drawn) [GSK1379812] | 0%
Nc1ncnc2occ(-c3ccc4c(c3)CCN4C(=O)Cc3cc(F)ccc3F)c12 [GSK2645446] | 17%
Cc1c(Cn2c3ccccc3n3c(=O)cc(N4CCOCC4)nc23)cccc1C(F)(F)F [GSK2306394] | 0%
COc1ccc(Nc2nccc(N3CCC(NC(=O)c4cc5ccccc5s4)C3)n2)cc1 (stereo not drawn) [GSK1379738] | 0%
Cn1cncc1C(=O)NC1CCN(c2ccnc(Nc3ccc(F)cc3)n2)C1 (stereo not drawn) [GSK1379717] | 0%

SMILES | %Inh
CC(=O)c1cccc(NC(=O)NC2CCN(c3ccnc(Nc4ccc(F)cc4)n3)C2)c1 (stereo not drawn) [GSK1379710] | 0%
COc1cccc(C2=C(Nc3cc(Cl)c(O)c(Cl)c3)C(=O)NC2=O)c1 [SB-390767] | 0%
COc1cccc(CNC(=O)NC2CCN(c3ccnc(Nc4ccc(F)cc4)n3)C2)c1 (stereo not drawn) [GSK1379723] | 0%
Fc1ccc(-c2nn3cccc(F)c3c2-c2ccncc2)cc1 [GW475620] | 0%
CSc1ccc(-c2nc3n(c2-c2ccncc2)CCC3)cc1 [SKF-105561] | 0%
COc1ccc(CSc2nnc(-c3ccc4nccn4c3)o2)cc1C(F)(F)F | 33%
O=C1NC(=O)C(c2ccc(Cl)cc2)=C1Nc1ccc(O)cc1 [SB-340867] | 0%
CC(=O)c1c(C)c2cnc(Nc3ccc(N4CCNCC4)cn3)nc2n(C2CCCC2)c1=O | 28%
CNCc1ccc2nc(NC(=O)c3ccc(C(C)(C)C)cc3)cn2c1 | 20%
CNc1nc(-c2ccc3c(N)n[nH]c3c2)cc(N2C[C@@H](C(=O)Nc3ccccc3)CC[C@H]2C)n1 [GSK2298859] | 0%
COC(=O)c1cccc(NC(=O)NC2CCN(c3ccnc(Nc4ccc(OC)cc4)n3)C2)c1 (stereo not drawn) [GSK1379746] | 0%
Cc1ccccc1Cn1ccn2c(=O)cc(N3CCOCC3)nc12 [GSK2269905] | 0%
Nc1cccc(-c2ccc3c(N)n[nH]c3c2)n1 [GSK2192730] | 43%
COc1ccc(CSc2nnc(-c3ccc4c(c3)CCO4)o2)cc1 | 0%
COC(=O)C(Cc1ccccc1)NC(=O)NC1CCN(c2ccnc(Nc3ccc(F)cc3)n2)C1 (stereo not drawn) [GSK1379714] | 0%
c1ccc(-c2ccnc3[nH]ccc23)cc1 [SB-693578] | 11%
Cc1nccc(-c2c(-c3ccc(F)cc3)ncn2CCCN2CCOCC2)n1.Cl [SB-282975] | 26%
COc1nccc(-c2c(-c3ccc(F)cc3)ncn2CCCN2CCOCC2)n1 [SB-282852] | 43%
